PubChem BioAssay AID1159580 (chemical genetic matrix, 2015)
Several values for one entry are separate records, joined by “and”; a condition that tells them apart may be missing. Identical values can stand only once. Hit rate of the full screen: of about 5,500 compounds, about 2,000 (36%) were called active. Roughly 18% stayed inconclusive and do not appear here. No stated cut-off is given here; in the data, active means normalized growth mostly below about 0.91 (no sharp cut-off); inconclusive means no clear call, values can overlap the other calls; inactive means mostly above about 0.92. Some of the results follow.

Experiment: chemical genetic growth profiling, strain panel (AID 1159580);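 further: tested at 20 µM; growth read once vehicle control cultures reached saturation at 30 °C; 1 = growth at the plate median or of vehicle wells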
Details: S. cerevisiae deletion strains, growth OD

Measured: normalized growth

NNCCc1ccccc1
inactive: locus YAL013W, strain DEP1, stronger effect = lower value 1 | locus YAL021C, strain ccr4, stronger effect = lower value 1.01 | locus YAL026C, strain drs2, stronger effect = lower value 1.02 | locus YAL030W, strain snc1, stronger effect = lower value 1.01 | locus YAL040C, strain CLN3, stronger effect = lower value 1.04 | locus YBL061C, strain skt5, stronger effect = lower value 1.01 | locus YBR009C, strain hhf1, stronger effect = lower value 1.01 | locus YBR021W, strain FUR4, stronger effect = lower value 0.997 | locus YBR023C, strain chs3, stronger effect = lower value 1.01 | locus YBR171W, strain sec66, stronger effect = lower value 1.02 | locus YBR229C, strain ROT2, stronger effect = lower value 0.954 | locus YBR231C, strain swc5, stronger effect = lower value 1.01 | locus YBR279W, strain paf1, stronger effect = lower value 1.01 | locus YCL011C, strain gbp2, stronger effect = lower value 1.01 | locus YCL016C, strain dcc1, stronger effect = lower value 1.01 | locus YCL029C, strain bik1, stronger effect = lower value 0.968 | locus YCL061C, strain MRC1 (second series), stronger effect = lower value 1.01 | locus YCL061C, strain MRC1, stronger effect = lower value 1.01 | locus YCL069W, strain vba3, stronger effect = lower value 1 | locus YCR088W, strain abp1, stronger effect = lower value 1.01 | locus YDL005C, strain med2, stronger effect = lower value 1.01 | locus YDL035C, strain GPR1, stronger effect = lower value 0.973 | locus YDL040C, strain nat1, stronger effect = lower value 1 | locus YDL074C, strain BRE1, stronger effect = lower value 0.946 | locus YDL101C, strain DUN1, stronger effect = lower value 0.975 | locus YDL134C, strain PPH21, stronger effect = lower value 0.994 | locus YDL185W, strain tfp1, stronger effect = lower value 0.98 | locus YDL192W, strain arf1, stronger effect = lower value 0.986 | locus YDR001C, strain nth1, stronger effect = lower value 1 | locus YDR069C, strain doa4, stronger effect = lower value 1 | locus YDR101C, strain arx1, stronger effect = lower value 0.985 | locus YDR137W, strain rgp1, stronger effect = lower value 1.02 | locus YDR150W, strain NUM1, stronger effect = lower value 0.996 | locus YDR159W, strain sac3, stronger effect = lower value 1.01 | locus YDR162C, strain NBP2, stronger effect = lower value 0.991 | locus YDR195W, strain ref2 0.997 | locus YDR297W, strain sur2, stronger effect = lower value 1 | locus YDR318W, strain mcm21, stronger effect = lower value 0.991 | locus YDR334W, strain swr1, stronger effect = lower value 0.999 | locus YDR335W, strain msn5, stronger effect = lower value 1.01 | locus YDR363W, strain ESC2, stronger effect = lower value 1.06 | locus YDR388W, stronger effect = lower value 0.991 | locus YDR392W, strain spt3, stronger effect = lower value 0.93 | locus YDR502C, strain sam2, stronger effect = lower value 0.994 | locus YEL003W, strain gim4, stronger effect = lower value 0.997 | locus YEL037C, strain rad23, stronger effect = lower value 1.01 | locus YEL061C, strain CIN8 (second series), stronger effect = lower value 1.01 | locus YEL061C, strain CIN8, stronger effect = lower value 0.98 | locus YER002W, strain NOP16, stronger effect = lower value 0.998 | locus YER015W, strain faa2, stronger effect = lower value 0.994 | locus YER016W, strain bim1, stronger effect = lower value 1.01 | locus YER110C, stronger effect = lower value 0.952 | locus YER111C, strain swi4, stronger effect = lower value 1.01 | locus YER155C, strain BEM2 (second series), stronger effect = lower value 1 | locus YER155C, strain BEM2, stronger effect = lower value 1 | locus YER167W, strain BCK2, stronger effect = lower value 0.99 | locus YFR010W, strain ubp6, stronger effect = lower value 0.989 | locus YGL078C, strain dbp3, stronger effect = lower value 0.995 | locus YGL086W, strain mad1, stronger effect = lower value 0.976 | locus YGL167C, strain pmr1, stronger effect = lower value 1.01 | locus YGL173C, strain kem1, stronger effect = lower value 1.01 | locus YGL227W, strain vid30, stronger effect = lower value 1.02 | locus YGL240W, strain doc1, stronger effect = lower value 1 | locus YGL248W, strain PDE1, stronger effect = lower value 0.979 | locus YGL253W, strain hxk2, stronger effect = lower value 1.01 | locus YGR078C, strain PAC10, stronger effect = lower value 1.01 | locus YGR135W, strain pre9, stronger effect = lower value 0.982 | locus YGR229C, strain SMI1, stronger effect = lower value 0.985 | locus YGR252W, strain gcn5, stronger effect = lower value 0.898 | locus YHR013C, strain ard1, stronger effect = lower value 1.02 | locus YHR027C, strain rpn1, stronger effect = lower value 1 | locus YHR030C, strain SLT2, stronger effect = lower value 0.996 and 0.983 | locus YHR079C, strain IRE1 (second series), stronger effect = lower value 0.991 | locus YHR079C, strain IRE1, stronger effect = lower value 0.965 | locus YHR094C, strain hxt1, stronger effect = lower value 0.99 | locus YHR129C, strain ARP1, stronger effect = lower value 0.981 | locus YHR142W, strain chs7, stronger effect = lower value 1.02 | locus YHR200W, strain rpn10, stronger effect = lower value 0.989 | locus YIL066C, strain RNR3, stronger effect = lower value 0.978 | locus YIL073C, strain SPO22, stronger effect = lower value 0.992 | locus YIL125W, strain kgd1, stronger effect = lower value 0.996 | locus YIR030C, strain dcg1, stronger effect = lower value 0.981 | locus YJL092W, strain hpr5, stronger effect = lower value 1 | locus YJL095W, strain BCK1 (second series), stronger effect = lower value 1.01 | locus YJL095W, strain BCK1, stronger effect = lower value 0.987 and 0.984 | locus YJL115W, strain asf1, stronger effect = lower value 1.01 | locus YJL129C, strain trk1, stronger effect = lower value 1.01 | locus YJL134W, strain LCB3, stronger effect = lower value 0.993 | locus YJL154C, strain vps35, stronger effect = lower value 1.01 | locus YJL164C, strain tpk1, stronger effect = lower value 1 | locus YJL166W, strain qcr8, stronger effect = lower value 1.01 | locus YJL168C, strain set2, stronger effect = lower value 0.985 | locus YJL187C, strain SWE1 (second series), stronger effect = lower value 0.976 | locus YJL187C, strain SWE1, stronger effect = lower value 1.01 | locus YJR043C, strain POL32, stronger effect = lower value 0.988
